For 38 compounds, growth results are on record in PubChem BioAssay (NCI).

This is part of a sample that, as a whole, favours compounds with a hit. Of some 83,000 tested, about 20% had one in any assay.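 Assay: single dose, 48 h. Readout: percent growth (0 = no net growth; negative = cell death). Active: <10.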 A number with no mark means an inactive call. Active and inactive are the calls of the source.

The first assay deals with SNB-75 CNS. As to the kind of experiment: NCI-60 one-dose screen, 48 h (100 = growth as untreated, 0 = no growth, -100 = all killed). The following applies: 10 µM unless noted.
In the case of `O=C1CC(c2ccc(I)cc2)OC2C=Cc3ccccc3C12` (stereo unspecified), the growth was 111%.
The same measure, in the same setting: the figure for `COc1ccc(NC(=O)Cn2c(/C=C/c3cccc(OC)c3)nc3ccccc3c2=O)cc1` is -34.5% (active); for `COc1ccc2[nH]c(=O)c(CSc3ccccc3Nc3nccc(-c4ccc5c(c4)OCO5)n3)cc2c1` it is 71.8%; for `Cc1nc2sccn2c1-c1nnc(SCC(C)C)o1` it is 73.7%.
On the same count and under the same terms, in the case of `O=c1c(-c2nc(-c3ccccc3)c(-c3ccccc3)[nH]2)coc2ccc(F)cc12` it was 39%.
Same read-out and setting: the figure for `CCN1C(=O)N(CC)C2NNC(Sc3c(C(=O)O)c4ccccc4n(CCC(C)C)c3=O)=NC21` (stereo unspecified) is 26.1%; for `CCCCNc1ccc2c3c(cccc13)C(=O)N(c1cccc(-c3nn(-c4ccccc4)cc3-c3nc4ccccc4s3)c1)C2=O` it is 92.8%; for `COc1ccc(C(=O)c2c(N)c(C#N)cn2-c2ccc([N+](=O)[O-])cc2)cc1` it is 92.2%.
In the case of `COC(=O)c1cc(C(=O)CBr)n2c1ccc1c3ccccc3ccc12`, the growth is 90.2%.
Still for that read-out and setting: in the case of `Cc1ccc(C2CC(c3ccc(NC(=S)Nc4ccccc4)cc3)=NN2c2ccc(S(N)(=O)=O)cc2)cc1` (stereo unspecified) it was 21.4%.
For `O=C1/C(=C/C=C/c2ccco2)SC(=S)N1CC(=S)C1C=CS(=O)(=O)C1` (stereo unspecified), the growth is 93.5%.
Still for that read-out and setting: the figure for `Oc1ccc(F)c(Nc2nc(SCCN3CCOCC3)nc3c2cnn3CC(Cl)c2ccc(Br)cc2)c1` (stereo unspecified) is 15.2%; for `Fc1ccc(Nc2nnc(-c3c[nH]c4ccccc34)o2)cc1` it is 88.9%.
The same measure, in the same setting: in the case of `COc1ccc(C(=O)/C=C/c2ccc3c(c2)OCCO3)cc1S(N)(=O)=O` it was 82.5%; in that of `COc1ccc(C(=O)NNC(=O)CSc2nc3sc4c(c3c(=O)n2-c2ccc(Cl)cc2)CCCC4)cc1`, 44.5%.
On to `c1n[nH]cc1-c1nc2ccc3[nH]ncc3c2c2c1CC1(CC2)COC1`, for which the growth is -5.96% (active).
Same read-out and setting: the figure for `C#CCN(C)CCCOc1ccc(N(CC)C(=O)c2cc(C(C)C)c(O)cc2O)cc1Cl` is -1.15% (active); for `COc1ccc2c(c1)c(-c1cc(N)n3nc(-c4c[nH]c5ccccc45)cc3n1)cn2C` it is -24.8% (active).
Regarding `COc1sc(/C=N/NC(=O)c2[nH]c3ccc(Br)cc3c2-c2ccccc2)cc1Br`, the growth was 57.1%.
As to `COc1ccc(C(=O)c2cc(C(C)=O)c3c(C)cc(C)cn23)cc1`, the growth was 2.27% (active).
Take `COc1ccc(N=Nc2c(N)nn3c(-c4ccc5c(c4)C=S=C5)ccnc23)cc1`: the growth is 35.6%.
Same read-out and setting: the figure for `Cn1cc(-c2cc3nc(-c4cn(C)c5ncccc45)cc(N)n3n2)c2cc(F)ccc21` is 52.9%; for `O=C(COc1ccc(/C=C2/C(=O)Nc3ccc(Cl)cc32)cc1)Nc1ccc(Br)cc1` it is -57% (active); for `Cc1ccc2nc(COc3ccc(C(=O)NNC(=O)Nc4ccc(Cl)c(C(F)(F)F)c4)cc3)[nH]c2c1` it is 94.1%.
Take `COc1ccc(N=Nc2c(N)nn3c(-c4ccc(F)cc4)ccnc23)cc1`: the growth is 110%.
On the same count and under the same terms, the figure for `COc1cc(/C=C/C(=O)c2cnn(-c3cc(=O)[nH]c4ccc(C)cc34)c2C)cc(OC)c1OC` is 45.1%.
Still for that read-out and setting: the figure for `COc1ccc(-c2cc(C(=O)OCc3ccc(Br)cc3)nn2-c2ccc(S(C)(=O)=O)cc2)cc1OC` is 60.5%.
Same read-out and setting: the figure for `Cc1ccc(C(=O)Nc2cc(-n3ccnc3)cc(C(F)(F)F)c2)cc1-n1cc(-c2cnc3cccnn23)nn1` is 132%.
In the case of `COc1cc(/C=C/C(=O)c2ccc(S(=O)(=O)NCCNc3nc(N(C)C)nc(N4CCOCC4)n3)cc2)cc(OC)c1OC`, the growth was 20%.
On the same count and under the same terms, the figure for `O=C(N/N=C/c1ccsc1)c1[nH]c2ccc(Br)cc2c1-c1ccccc1` is -32.3% (active); for `Cc1[nH]nc2ccc3nc(-c4cnn(CCO)c4)c4c(c3c12)CCCC4` it is 31.9%.
`CCOC(=O)/C(F)=C/C1CC1C1CCN(C(=O)OC(C)(C)C)CC1` (stereo unspecified): the growth is 93.9%.
On the same count and under the same terms, in the case of `O=C(Nc1nc2ccccc2s1)Nc1ccccc1Cl` it was 20.4%; in that of `C/C(=N\Nc1ccc(C(=O)O)cc1)c1cnn(-c2cc(=O)[nH]c3ccc(C)cc23)c1C`, 91.9%; in that of `OC1CCC(Cn2c(C(F)(F)F)cc3c(Cl)ncnc32)CC1` (stereo unspecified), -71.6% (active).
Same read-out and setting: in the case of `Cc1nn(-c2ccccc2)c2nc(C)n(C(=O)N/N=C/c3ccccc3)c(=O)c12` it was 62.3%.
Same read-out and setting: the figure for `COc1cc(CNC(=O)C[C@H](C)CCC=C(C)C)ccc1OCc1cn(-c2ccc(Cl)cc2Cl)nn1` is 7.99% (active); for `Clc1ccccc1Nc1nnc(-c2c[nH]c3ccccc23)o1` it is 42%.

A further assay concerns SNB-19 CNS. The assay is described as above. Particulars: 10 µM unless noted.
On to `O=C1CC(c2ccc(I)cc2)OC2C=Cc3ccccc3C12` (stereo unspecified), for which the growth was 101%.
Same read-out and setting: the figure for `COc1ccc(NC(=O)Cn2c(/C=C/c3cccc(OC)c3)nc3ccccc3c2=O)cc1` is 56.4%.
Same read-out and setting: in the case of `COc1ccc2[nH]c(=O)c(CSc3ccccc3Nc3nccc(-c4ccc5c(c4)OCO5)n3)cc2c1` it was 81.6%; in that of `Cc1nc2sccn2c1-c1nnc(SCC(C)C)o1`, 78.7%; in that of `O=c1c(-c2nc(-c3ccccc3)c(-c3ccccc3)[nH]2)coc2ccc(F)cc12`, 38.8%.
Same read-out and setting: the figure for `CCN1C(=O)N(CC)C2NNC(Sc3c(C(=O)O)c4ccccc4n(CCC(C)C)c3=O)=NC21` (stereo unspecified) is 15.5%.
`CCCCNc1ccc2c3c(cccc13)C(=O)N(c1cccc(-c3nn(-c4ccccc4)cc3-c3nc4ccccc4s3)c1)C2=O`: the growth is 106%.
Same read-out and setting: in the case of `COc1ccc(C(=O)c2c(N)c(C#N)cn2-c2ccc([N+](=O)[O-])cc2)cc1` it was 100%; in that of `COC(=O)c1cc(C(=O)CBr)n2c1ccc1c3ccccc3ccc12`, 55.5%.
`Cc1ccc(C2CC(c3ccc(NC(=S)Nc4ccccc4)cc3)=NN2c2ccc(S(N)(=O)=O)cc2)cc1` (stereo unspecified): the growth was 23.1%.
Still for that read-out and setting: the figure for `O=C1/C(=C/C=C/c2ccco2)SC(=S)N1CC(=S)C1C=CS(=O)(=O)C1` (stereo unspecified) is 95.2%.
Same read-out and setting: in the case of `Oc1ccc(F)c(Nc2nc(SCCN3CCOCC3)nc3c2cnn3CC(Cl)c2ccc(Br)cc2)c1` (stereo unspecified) it was 46.1%; in that of `Fc1ccc(Nc2nnc(-c3c[nH]c4ccccc34)o2)cc1`, 85%; in that of `COc1ccc(C(=O)/C=C/c2ccc3c(c2)OCCO3)cc1S(N)(=O)=O`, 51.4%.
Consider `COc1ccc(C(=O)NNC(=O)CSc2nc3sc4c(c3c(=O)n2-c2ccc(Cl)cc2)CCCC4)cc1`, for which the growth was 63.3%.
Same read-out and setting: in the case of `c1n[nH]cc1-c1nc2ccc3[nH]ncc3c2c2c1CC1(CC2)COC1` it was 47.4%; in that of `C#CCN(C)CCCOc1ccc(N(CC)C(=O)c2cc(C(C)C)c(O)cc2O)cc1Cl`, 11.2%; in that of `COc1ccc2c(c1)c(-c1cc(N)n3nc(-c4c[nH]c5ccccc45)cc3n1)cn2C`, -57.1% (active).
Consider `COc1sc(/C=N/NC(=O)c2[nH]c3ccc(Br)cc3c2-c2ccccc2)cc1Br`, for which the growth is 14.7%.
Still for that read-out and setting: the figure for `COc1ccc(C(=O)c2cc(C(C)=O)c3c(C)cc(C)cn23)cc1` is 24.8%; for `COc1ccc(N=Nc2c(N)nn3c(-c4ccc5c(c4)C=S=C5)ccnc23)cc1` it is 59.7%.
On the same count and under the same terms, the figure for `Cn1cc(-c2cc3nc(-c4cn(C)c5ncccc45)cc(N)n3n2)c2cc(F)ccc21` is 8.57% (active).
Still for that read-out and setting: the figure for `O=C(COc1ccc(/C=C2/C(=O)Nc3ccc(Cl)cc32)cc1)Nc1ccc(Br)cc1` is 5.08% (active); for `Cc1ccc2nc(COc3ccc(C(=O)NNC(=O)Nc4ccc(Cl)c(C(F)(F)F)c4)cc3)[nH]c2c1` it is 24.9%.
For the compound `COc1ccc(N=Nc2c(N)nn3c(-c4ccc(F)cc4)ccnc23)cc1`, the growth was 97.1%.
Regarding `COc1cc(/C=C/C(=O)c2cnn(-c3cc(=O)[nH]c4ccc(C)cc34)c2C)cc(OC)c1OC`, the growth is 18.7%.
On the same count and under the same terms, in the case of `COc1ccc(-c2cc(C(=O)OCc3ccc(Br)cc3)nn2-c2ccc(S(C)(=O)=O)cc2)cc1OC` it was 84.6%; in that of `Cc1ccc(C(=O)Nc2cc(-n3ccnc3)cc(C(F)(F)F)c2)cc1-n1cc(-c2cnc3cccnn23)nn1`, 118%; in that of `COc1cc(/C=C/C(=O)c2ccc(S(=O)(=O)NCCNc3nc(N(C)C)nc(N4CCOCC4)n3)cc2)cc(OC)c1OC`, 29.1%.
On the same count and under the same terms, in the case of `O=C(N/N=C/c1ccsc1)c1[nH]c2ccc(Br)cc2c1-c1ccccc1` it was -41.5% (active); in that of `Cc1[nH]nc2ccc3nc(-c4cnn(CCO)c4)c4c(c3c12)CCCC4`, 74.4%.
On to `CCOC(=O)/C(F)=C/C1CC1C1CCN(C(=O)OC(C)(C)C)CC1` (stereo unspecified), for which the growth was 96.5%.
As for `O=C(Nc1nc2ccccc2s1)Nc1ccccc1Cl`, the growth is 70.4%.
The same measure, in the same setting: in the case of `C/C(=N\Nc1ccc(C(=O)O)cc1)c1cnn(-c2cc(=O)[nH]c3ccc(C)cc23)c1C` it was 97.5%; in that of `OC1CCC(Cn2c(C(F)(F)F)cc3c(Cl)ncnc32)CC1` (stereo unspecified), -88.6% (active); in that of `Cc1nn(-c2ccccc2)c2nc(C)n(C(=O)N/N=C/c3ccccc3)c(=O)c12`, 87%.
`COc1cc(CNC(=O)C[C@H](C)CCC=C(C)C)ccc1OCc1cn(-c2ccc(Cl)cc2Cl)nn1`: the growth was 50%.
The same measure, in the same setting: in the case of `Clc1ccccc1Nc1nnc(-c2c[nH]c3ccccc23)o1` it was 41%.
